# Reference: PubChem BioAssay AID425 (Sanford-Burnham Center for Chemical Genomics, 2006)
# Where “and” joins values, the source holds several entries; their conditions need not be identical. Equal entries are not always repeated. Out of some 110,000 compounds screened, about 190 (0.17%) were called active. No stated cut-off is given here; in the data, active means inhibition above about 50%; inactive means the rest. Many of the other results were omitted from the sample, so actives are more common in it than they were. Entries with a potency or affinity are not part of this list. The source holds several records for some structures; these can differ, active in one and inactive in another.
# Biological target: Dual specificity protein phosphatase 6 (Rattus norvegicus) (UniProt Q64346)
# Experiment: inhibition of rat DUSP6 enzyme activity – biochemical, in vitro, primary screen (AID 425);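 further: plate controls were vehicle for no effect and reference inhibitor for full effect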
# Conditions: recombinant MKP-3 phosphatase activity, fluorescence; at 20 µM; stronger effect = higher value
# Dual specificity protein phosphatase 6 (Rattus norvegicus), sequence (Q64346 whole entry, looked up): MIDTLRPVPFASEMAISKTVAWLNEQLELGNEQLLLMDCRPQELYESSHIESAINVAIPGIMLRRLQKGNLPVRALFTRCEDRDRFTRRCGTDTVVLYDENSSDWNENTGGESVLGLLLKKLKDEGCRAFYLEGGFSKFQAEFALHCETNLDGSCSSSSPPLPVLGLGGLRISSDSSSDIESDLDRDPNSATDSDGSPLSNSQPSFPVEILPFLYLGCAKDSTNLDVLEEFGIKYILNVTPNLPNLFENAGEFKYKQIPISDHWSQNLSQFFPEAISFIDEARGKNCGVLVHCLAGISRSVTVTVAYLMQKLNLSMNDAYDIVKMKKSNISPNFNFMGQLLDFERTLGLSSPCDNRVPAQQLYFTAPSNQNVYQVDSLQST
row,Compound,inhibition
1,CCc1c(C)c2ccc(OCc3ccccc3)c(C)c2oc1=O,3.5% (inactive)
2,CCNC(=S)Nc1ccccc1Cl,-1.1% (inactive)
3,CCCC(=O)OCC(=O)Nc1cc(C(C)(C)C)nn1-c1ccccc1,-0.4% (inactive)
4,O=C1C(Nc2ccc(Cl)cc2)=C(N2CCOCC2)C(=O)c2ccccc21,2% (inactive)
5,O=C(c1ccc(N2CCN(C(=O)c3ccccc3F)CC2)cc1)c1cccc(F)c1,4.1% (inactive)
6,COc1ccc(CNS(=O)(=O)c2ccc([N+](=O)[O-])cc2)cc1,-4% (inactive)
7,Cc1ccc(-c2[nH]n3c(=O)cc(-c4ccc([N+](=O)[O-])cc4)nc3c2C)cc1,-3.9% (inactive)
8,O=C(Nc1ccc(Br)cc1)N1CCCCCCC1,-0.5% (inactive)
9,CCOc1ccc2noc3c2c1C(=O)c1ccccc1-3,45.7% (inactive) and 44.7% (inactive)
10,C=CCN1C(=O)/C(=C\c2ccc(I)o2)C(=O)NC1=S,4.5% (inactive)
11,O=C1NC(=S)N(c2cccc(Cl)c2)C(=O)/C1=C\c1ccc(N2CCCC2)cc1,19.3% (inactive)
12,CC(NC(=O)C(=O)NCC1CCNCC1)c1ccccc1 (stereo unspecified),2.1% (inactive)
13,COc1ccc(/C=C2/NC(=O)/C(=C/c3ccc(OC)cc3)C2=O)cc1,4.5% (inactive)
14,Oc1ccccc1/C=N/Nc1cc(N2CCCC2)nc(N2CCCC2)n1,119% (active)
15,COc1ccccc1/C=C1\SC(=S)N(Cc2ccco2)C1=O,0.9% (inactive)
16,CCn1cc(C(=O)NC2CCCC2)c(=O)c2cc(S(=O)(=O)N3CCOCC3)ccc21,3.9% (inactive)
17,O=C(O)c1cccc(NC2=C(Cl)C(=O)N(c3ccc(Cl)cc3)C2=O)c1,7.4% (inactive)
18,CCOC(=O)c1sc2ncn(C(CC)C(=O)OC)c(=O)c2c1C (stereo unspecified),-9.8% (inactive)
19,Cc1cc(N2CCCC(C(=O)Nc3ccc4c(c3)CCC4)C2)n2ncnc2n1 (stereo unspecified),-8.9% (inactive)

row,Compound,inhibition
1,CCOC(=O)C1(C)C=C(Nc2ccc(S(=O)(=O)Nc3nccs3)cc2)C(=O)N1c1ccccc1 (stereo unspecified),2.7% (inactive)
2,O=C(Nc1cccc2c1CCCC2)c1ccc(Br)cc1,2.6% (inactive)
3,CCc1ccccc1OCCN(CC)CC,1.4% (inactive)
4,O=[N+]([O-])c1cc(N=Cc2ccc(Br)s2)ccc1Cl,0.8% (inactive)
5,COc1ccc(OC)c(/C=c2\sc3nc(-c4cccs4)nn3c2=O)c1,0.4% (inactive)
6,COc1ccc2c(c1OC)CN(C)CCc1cc3c(cc1C(O)C2)OCO3 (stereo unspecified),-15.6% (inactive)
7,CC1=C/C(=N\OC2=C(O/N=C3/C=CC(=O)C(C)=C3)C(=O)c3ccccc3C2=O)C=CC1=O,42.8% (inactive)
8,Cc1ccc(NC(=O)C(=O)NCC(C)C)cc1,-6.8% (inactive)
9,Oc1ccc(N=Nc2ccc(Cl)cc2)c2cccnc12,2.7% (inactive)
10,O=C1N=c2ccccc2=C1c1s/c(=N/N=C2/C(=O)Nc3ccccc32)n(-c2ccc(O)cc2)c1O,69.8% (active)
11,CN1CCN(CCCn2cnc3c(=O)oc4ccccc4c32)CC1,-0.6% (inactive)
12,Cc1cc(C)n(Cc2ccc(C(=O)O)o2)n1,-6.7% (inactive)
13,Oc1ccc(N=Cc2ccc(O)c(O)c2)cc1,69.4% (active) and -3.7% (inactive)
14,CN1C(=O)NC(=O)/C(=C/c2ccc(-c3ccc(Cl)cc3Cl)o2)C1=O,66.9% (active)
15,CCOc1ccccc1C=Nc1ccc(O)cc1,116% (active)
16,O=S1(=O)N=C2CCCN2C(c2ccc(F)cc2)N1 (stereo unspecified),-14.7% (inactive)
17,COC(=O)c1ccc(-c2ccc(/C=N\Nc3ccc([N+](=O)[O-])cn3)o2)cc1,5.2% (inactive)
18,Cc1ccc(N(C)S(=O)(=O)c2ccc(Cl)cc2)cc1,-0.1% (inactive)
19,O=C(O)c1ccc(NC(=O)c2cc3cc(Br)ccc3oc2=O)cc1,3.5% (inactive)

row,Compound,inhibition
1,CCOC(=O)CNC(=S)Nc1ccc(F)cc1,1.8% (inactive)
2,CCSc1nnc(Cn2c(=O)sc3ccccc32)n1C,0.4% (inactive)
3,Cc1ccc(S(=O)(=O)/N=C2/C=C(Sc3nnnn3-c3ccccc3)C(=O)c3ccccc32)cc1,27.3% (inactive)
4,COc1ccc(-c2cc(C(=O)N/N=C(\C)c3ccc([N+](=O)[O-])cc3)[nH]n2)cc1,4% (inactive)
5,O=C1NN(c2ccccc2)C(=O)/C1=C/c1ccc([N+](=O)[O-])o1,56.6% (active)
6,O=C(O)/C=C/c1ccc(-c2ccc(Cl)c(Cl)c2)o1,-3.2% (inactive)
7,COc1ccc(/C=C2\NC(=O)c3ccccc3C2=O)cc1,121% (active)
8,CCc1nn(CC(=O)NCCCN(CC)Cc2ccccc2)c(=O)c2cc3sccc3n12,2% (inactive)
9,CCCOc1ccc(C2/C(=C(/O)c3ccccc3)C(=O)C(=O)N2CCCN(C)C)cc1OC (stereo unspecified),-0.5% (inactive)
10,O=c1[nH]c2c(n(C3CCCCC3)c1=O)CCC2,-11.2% (inactive)
11,O=C1N=c2ccccc2=C1c1sc(=O)n(-c2ccc(O)cc2)c1O,0.6% (inactive)
12,CSc1nc(N2CCN(CCO)CC2)c2sc3nc(-c4ccco4)c4c(c3c2n1)CCC4,0.5% (inactive)
13,COc1ccc(C2C(C(=O)OC(C)C)=C(C)N=c3s/c(=C/c4c[nH]c5ccccc45)c(=O)n32)cc1 (stereo unspecified),3.4% (inactive)
14,COc1c(Cl)cc(C(=O)Nc2ccc(N3CCOCC3)cc2)cc1Cl,3.1% (inactive)
15,O=C1/C(=C/c2cc3c(cc2[N+](=O)[O-])OCO3)Sc2ccccc21,-0.9% (inactive)
16,O=C1c2ccccc2-c2onc3c(Br)cc(O)c1c23,87.7% (active)
17,CC1(C)CC(NC(=O)CCc2ccccc2)CC(C)(C)N1,3.8% (inactive) and -2.1% (inactive)
18,NC(=O)C1CCN(C(=O)CN2CCCc3ccccc32)CC1,1.6% (inactive)
